According to PubChem BioAssay (EPA / NIEHS):
Active and inactive are the calls of the source. Rule for the calls: active = hit-call score of the fitted dose curve at least 0.9, where 1 is the maximum; inactive = score below 0.9.

Experiments:
Details in all cases: mRNA level, 48 h; actives raise or lower the signal
MYC, MYC (gene 4609) = assay: LTEA_HepaRG_MYC: Life Technologies and Expression Analysis (LTEA) Assay for MYC using HepaRG (AID 2283518)
Procedure, shortened: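 Differentiated human HepaRG cells, plated 48 h then switched to serum-free induction medium, were exposed in duplicate for 48 h to 8-point half-log series up to 100 uM in 0.5% DMSO. MYC mRNA measured by qRT-PCR, normalized to ACTB/GAPDH/POLR2A.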

[1] = read-out: matrix metalloproteinase-3 (MMP3), MMP3 (gene 4314); assay: LTEA_HepaRG_MMP3: Life Technologies and Expression Analysis (LTEA) Assay for matrix metalloproteinase-3 (MMP3) using HepaRG (AID 2283519)
Procedure, shortened: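 qRT-PCR read-out of MMP3 mRNA (normalised to three housekeeping genes) in HepaRG liver cells after 48 h chemical exposure; 8-point half-log series, top 100 uM, 0.5% DMSO vehicle. Bidirectional curve fitting against DMSO baseline.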

[2] = read-out: Paternally Expressed 10 (PEG10), PEG10 (gene 23089); assay: LTEA_HepaRG_PEG10: Life Technologies and Expression Analysis (LTEA) Assay for Paternally Expressed 10 (PEG10) using HepaRG (AID 2283520);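 for AC50: PEG10 transcript by qRT-PCR normalised to ACTB GAPDH and POLR2A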
Procedure, shortened: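 After 48 h exposure of differentiated HepaRG cells (0.5% DMSO vehicle, eight concentrations up to 100 uM, duplicates), PEG10 mRNA was measured by TaqMan qRT-PCR. Values were normalised to endogenous control genes and analysed bidirectionally against vehicle.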

[3] = read-out: Nuclear factor NF-kappa-B p105 subunit (Homo sapiens) (UniProt P19838); assay: LTEA_HepaRG_NFKB1: Life Technologies and Expression Analysis (LTEA) Assay for Nuclear Factor Kappa B Subunit 1 (NFKB1) using HepaRG (AID 2283521)
Procedure, shortened: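 HepaRG, 48 h exposure; 8-pt half-log series from 100 uM in 0.5% DMSO; duplicates. Readout: NFKB1 mRNA by qRT-PCR (Fluidigm arrays), housekeeping-normalized. Gain/loss fit vs DMSO baseline.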

[4] = read-out: Phosphatase and tensin (PTEN), PTEN (gene 5728); assay: LTEA_HepaRG_PTEN: Life Technologies and Expression Analysis (LTEA) Assay for Phosphatase and tensin (PTEN) using HepaRG (AID 2283523)
Procedure, shortened: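 HepaRG, 48 h exposure, 8-pt half-log series from 100 uM top, 0.5% DMSO vehicle, duplicates. Readout: Fluidigm qRT-PCR of PTEN transcript; housekeeping normalization (ACTB, GAPDH, POLR2A). Gain or loss fitted relative to DMSO baseline.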

[5] = read-out: solute carrier (SLC22A1), SLC22A1 (gene 6580); assay: LTEA_HepaRG_SLC22A1: Life Technologies and Expression Analysis (LTEA) Assay for solute carrier (SLC22A1) using HepaRG (AID 2283524);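 for AC50: TaqMan qRT-PCR normalized to ACTB GAPDH and POLR2A housekeeping genes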
Procedure, shortened: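 qRT-PCR readout (TaqMan, Fluidigm arrays) of SLC22A1 transcript, normalized to three housekeeping genes; bidirectional curve fit relative to 0.5% DMSO vehicle. Differentiated human HepaRG cells, 48 h chemical exposure, top concentration 100 uM, half-log steps, eight points.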

[6] = read-out: Pyruvate Dehydrogenase Kinase 4 (PDK4), PDK4 (gene 5166); assay: LTEA_HepaRG_PDK4: Life Technologies and Expression Analysis (LTEA) Assay for Pyruvate Dehydrogenase Kinase 4 (PDK4) using HepaRG (AID 2283525)
Procedure, shortened: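 HepaRG (human liver line), 48 h chemical exposure, 8-pt half-log CRC top 100 uM, 0.5% DMSO vehicle, duplicates. Readout: TaqMan qRT-PCR of PDK4 mRNA, housekeeping-normalized; gain/loss fit relative to DMSO baseline.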

[7] = read-out: NAD(P)H dehydrogenase [quinone] 1 (NQO1), NQO1 (gene 1728); assay: LTEA_HepaRG_NQO1: Life Technologies and Expression Analysis (LTEA) Assay for NAD(P)H dehydrogenase [quinone] 1 (NQO1) using HepaRG (AID 2283526)
Procedure, shortened: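 In this assay, gene expression is read by qRT-PCR after 48 h exposure of HepaRG cells to eight concentrations (max 100 uM, half-log) in 0.5% DMSO. Each chemical runs in duplicate, and activity is scored relative to vehicle.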

[8] = read-out: Nuclear factor erythroid 2-related factor 2 (Homo sapiens) (UniProt Q16236); assay: LTEA_HepaRG_NFE2L2: Life Technologies and Expression Analysis (LTEA) Assay for Nuclear factor erythroid 2-related factor 2 (NFE2L2) Transcription Factor using HepaRG (AID 2283527)
Procedure, shortened: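 HepaRG, 48 h dosing, 8-pt half-log series from 100 uM in 0.5% DMSO, duplicates. Read-out: NFE2L2 mRNA by qRT-PCR (ACTB/GAPDH/POLR2A normalization). Bidirectional curve fit vs DMSO baseline.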

[9] = read-out: Protein phosphatase 2A (PPP2R4), PTPA (gene 5524); assay: LTEA_HepaRG_PPP2R4: Life Technologies and Expression Analysis (LTEA) Assay for Protein phosphatase 2A (PPP2R4) using HepaRG (AID 2283522)
Procedure, shortened: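 Using HepaRG cultures maintained in 0.5% DMSO, chemicals are tested 48 h at up to 100 uM in duplicate. Induction or suppression of PPP2R4 mRNA, measured by qRT-PCR, is fitted bidirectionally against the vehicle baseline.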

Measured: AC50

Nuclear factor erythroid 2-related factor 2 (Homo sapiens), sequence (Q16236 whole entry, looked up): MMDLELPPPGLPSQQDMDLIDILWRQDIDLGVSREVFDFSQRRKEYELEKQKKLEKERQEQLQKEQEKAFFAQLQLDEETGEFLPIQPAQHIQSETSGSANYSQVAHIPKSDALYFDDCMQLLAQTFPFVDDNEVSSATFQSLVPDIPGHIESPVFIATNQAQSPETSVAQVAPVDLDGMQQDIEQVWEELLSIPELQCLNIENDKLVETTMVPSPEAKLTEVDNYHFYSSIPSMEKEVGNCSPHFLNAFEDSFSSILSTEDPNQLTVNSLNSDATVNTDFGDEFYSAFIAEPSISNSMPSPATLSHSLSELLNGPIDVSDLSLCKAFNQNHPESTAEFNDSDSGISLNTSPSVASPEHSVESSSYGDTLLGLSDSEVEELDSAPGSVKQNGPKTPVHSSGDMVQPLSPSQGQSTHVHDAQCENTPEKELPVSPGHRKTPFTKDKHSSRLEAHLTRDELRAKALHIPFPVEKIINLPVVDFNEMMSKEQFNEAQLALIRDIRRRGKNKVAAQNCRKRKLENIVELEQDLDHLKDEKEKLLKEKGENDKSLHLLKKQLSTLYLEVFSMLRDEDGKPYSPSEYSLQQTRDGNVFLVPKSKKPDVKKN
Nuclear factor NF-kappa-B p105 subunit (Homo sapiens), sequence (P19838 whole entry, looked up): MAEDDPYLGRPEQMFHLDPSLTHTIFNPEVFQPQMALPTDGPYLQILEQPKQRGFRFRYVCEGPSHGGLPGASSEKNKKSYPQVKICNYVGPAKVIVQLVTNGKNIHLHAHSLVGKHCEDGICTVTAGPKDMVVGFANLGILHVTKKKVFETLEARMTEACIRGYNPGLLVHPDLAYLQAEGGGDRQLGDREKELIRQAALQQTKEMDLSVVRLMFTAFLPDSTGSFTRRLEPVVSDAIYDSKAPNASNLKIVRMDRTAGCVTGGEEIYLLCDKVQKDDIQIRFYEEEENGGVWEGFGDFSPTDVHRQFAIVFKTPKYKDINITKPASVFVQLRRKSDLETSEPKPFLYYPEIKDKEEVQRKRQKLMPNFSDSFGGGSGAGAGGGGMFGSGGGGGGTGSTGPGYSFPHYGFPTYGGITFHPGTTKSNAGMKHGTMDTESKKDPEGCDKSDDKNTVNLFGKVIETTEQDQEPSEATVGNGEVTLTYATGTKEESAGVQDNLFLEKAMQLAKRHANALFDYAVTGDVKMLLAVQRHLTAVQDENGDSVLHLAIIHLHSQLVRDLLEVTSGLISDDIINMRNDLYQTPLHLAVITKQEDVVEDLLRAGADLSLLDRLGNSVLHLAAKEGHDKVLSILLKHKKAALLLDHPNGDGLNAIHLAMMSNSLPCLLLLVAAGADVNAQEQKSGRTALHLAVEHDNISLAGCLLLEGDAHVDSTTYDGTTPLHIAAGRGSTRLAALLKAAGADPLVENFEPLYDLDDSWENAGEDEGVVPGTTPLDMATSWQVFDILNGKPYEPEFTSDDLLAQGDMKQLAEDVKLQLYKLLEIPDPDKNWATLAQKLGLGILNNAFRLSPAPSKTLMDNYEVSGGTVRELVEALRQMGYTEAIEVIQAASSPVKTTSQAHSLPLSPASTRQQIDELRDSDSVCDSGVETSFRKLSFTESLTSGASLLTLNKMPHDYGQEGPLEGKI

CCCCC(CC)COP(=O)(OCC(CC)CCCC)OCC(CC)CCCC (stereo not given)
not listed: [9]
inactive: all other assays above

O=C(N[C@@H](c1ccccc1)[C@@H]1CCCCN1)c1cccc(C(F)(F)F)c1Cl
active: MYC, MYC (gene 4609) 50 µM | [1] 87.1 µM | [2] 50 µM | [4] 75.2 µM | [5] 40.5 µM | [6] 50 µM
inactive: [3]

CCOCCOCCO
not listed: [7] | [9]
inactive: all other assays above

NC=O
not listed: [7]
inactive: all other assays above

CCCCCCC(C=O)=Cc1ccccc1
not listed: [9]
inactive: all other assays above

O=C(O)c1[nH]n(-c2ccc(S(=O)(=O)O)cc2)c(=O)c1N=Nc1ccc(S(=O)(=O)O)cc1
not listed: [7] | [9]
inactive: all other assays above

COc1ccc(OC(F)(F)F)cc1CN[C@H]1CCCN[C@H]1c1ccccc1
active: MYC, MYC (gene 4609) 7.25 µM | [1] 80.2 µM | [2] 55.2 µM | [5] 50 µM | [8] 14.7 µM
inactive: [3] | [6] | [7]

c1ccc2occc2c1
not listed: [7] | [9]
inactive: all other assays above

Cc1c(C)c2c(c(C)c1O)CCC(C)(COc1ccc(CC3SC(=O)NC3=O)cc1)O2 (stereo not given)
active: [2] 91.5 µM | [3] 77 µM
not listed: [5]
inactive: all other assays above

CN(C)CCCN(C)CCCN(C)C
not listed: [7] | [8] | [9]
inactive: all other assays above

CCCCCCC(CCCCCCCCCCC(=O)OCC(COC(C)=O)OC(C)=O)OC(C)=O (stereo not given)
not listed: [7] | [8] | [9]
inactive: all other assays above

Cc1cc(Cc2ccc(N)c(C)c2)ccc1N
not listed: [7] | [8] | [9]
inactive: all other assays above

CC(=O)S[C@H](C(=O)N[C@H]1Cc2ccccc2[C@H]2CCC[C@@H](C(=O)O)N2C1=O)C(C)C
not listed: [9]
inactive: all other assays above

CO[C@@H]1COCC[C@@H]1N[C@@H]1CC[C@@](C(=O)N2CCc3ncc(C(F)(F)F)cc3C2)(C(C)C)C1
not listed: [7] | [9]
inactive: all other assays above

C=CCCCCCCCCCCCC
not listed: [8] | [9]
inactive: all other assays above

CCCCCCCCCCCCCCCCO
active: [6] 66.3 µM
not listed: [8] | [9]
inactive: all other assays above

CN(C)C(=O)NC1(c2ccccc2)CCN(CCC[C@]2(c3ccc(Cl)c(Cl)c3)CCCN(C(=O)c3ccccc3)C2)CC1
active: [3] 21.3 µM
